Results reported in publication PMC7862700, “An all-to-all approach to the identification of sequence-specific readers for epigenetic DNA modifications on cytosine”.

How the values were obtained:
Experiment in all cases: DAPPL (digital affinity profiling via proximity ligation, sequencing); 10 mM Tris-HCl pH 7.5, 50 mM NaCl, 1 mM DTT, 4% glycerol, room temperature, 30 min; GST-TFs on glutathione beads, 16-mer random dsDNA library, 0.1% formaldehyde crosslink after washing; high values mean tight binding
FEV = molecular target: T1, FEV (Homo sapiens, UniProt Q99581 1-238); conditions: protein: recombinant; tags: N-terminal GST; dsDNA, one strand shown
T1 sequence: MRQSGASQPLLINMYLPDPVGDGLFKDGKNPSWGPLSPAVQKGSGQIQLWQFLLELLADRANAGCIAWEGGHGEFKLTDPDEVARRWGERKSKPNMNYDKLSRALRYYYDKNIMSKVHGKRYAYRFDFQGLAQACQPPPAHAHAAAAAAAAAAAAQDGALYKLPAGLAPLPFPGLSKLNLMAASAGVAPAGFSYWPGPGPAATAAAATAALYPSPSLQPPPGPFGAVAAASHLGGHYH
Method in brief: (§1)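 Human transcription factors fused to GST were expressed in yeast, captured on glutathione beads, given DNA barcodes and pooled with a GST-only negative control. Pools were incubated with 200 nmole of a 16-mer random double-stranded DNA library in Tris/NaCl/DTT/glycerol buffer at room temperature for 30 min. They were then washed, crosslinked with 0.1% formaldehyde, proximity-ligated (BsaI/T4 ligase, 1 h, 37 °C), PCR-amplified and sequenced on an Illumina NextSeq500. Binding signal is each 6-mer's read frequency for a factor divided by its frequency for the GST control.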

ETV5 = ETV5 (Homo sapiens, UniProt P41161 1-510); conditions: protein: recombinant; tags: N-terminal GST; dsDNA, one strand shown
Method in brief: as §1

HSF1 = HSF1 (Homo sapiens, UniProt Q00613 1-529); conditions: protein: recombinant; tags: N-terminal GST; chain copies: 3; dsDNA, one strand shown
Method in brief: as §1

SPIC = molecular target: T2, SPIC (Homo sapiens, UniProt Q8N5J4 1-248); conditions: protein: recombinant; tags: N-terminal GST; dsDNA, one strand shown
T2 sequence: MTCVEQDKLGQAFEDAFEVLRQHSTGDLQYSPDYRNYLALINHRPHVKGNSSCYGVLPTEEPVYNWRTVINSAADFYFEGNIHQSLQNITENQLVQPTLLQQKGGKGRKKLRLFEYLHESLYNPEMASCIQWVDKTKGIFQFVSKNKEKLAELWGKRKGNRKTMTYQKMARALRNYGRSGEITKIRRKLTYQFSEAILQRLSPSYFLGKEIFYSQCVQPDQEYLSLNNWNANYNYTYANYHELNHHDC
Method in brief: as §1

ELF4 = ELF4 (Homo sapiens, UniProt Q99607 1-663); conditions: protein: recombinant; tags: N-terminal GST; dsDNA, one strand shown
Method in brief: as §1

ELK4 = molecular target: T3, ELK4 (Homo sapiens, UniProt P28324-2 1-405); conditions: protein: recombinant; tags: N-terminal GST; dsDNA, one strand shown
T3 sequence: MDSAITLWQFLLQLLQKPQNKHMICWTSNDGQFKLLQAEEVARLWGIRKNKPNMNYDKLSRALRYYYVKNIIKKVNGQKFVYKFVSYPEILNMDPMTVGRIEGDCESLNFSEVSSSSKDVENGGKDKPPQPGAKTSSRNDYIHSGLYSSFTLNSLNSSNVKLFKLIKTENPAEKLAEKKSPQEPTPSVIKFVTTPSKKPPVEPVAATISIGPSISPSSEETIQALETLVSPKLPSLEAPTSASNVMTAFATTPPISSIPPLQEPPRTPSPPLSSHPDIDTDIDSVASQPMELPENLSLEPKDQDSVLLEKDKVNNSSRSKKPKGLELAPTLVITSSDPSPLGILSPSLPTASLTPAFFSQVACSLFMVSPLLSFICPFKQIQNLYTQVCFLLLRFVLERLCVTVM
Method in brief: as §1

ETV2 = molecular target: T4, ETV2 (Homo sapiens, UniProt O00321 1-342); conditions: protein: recombinant; tags: N-terminal GST; dsDNA, one strand shown
T4 sequence: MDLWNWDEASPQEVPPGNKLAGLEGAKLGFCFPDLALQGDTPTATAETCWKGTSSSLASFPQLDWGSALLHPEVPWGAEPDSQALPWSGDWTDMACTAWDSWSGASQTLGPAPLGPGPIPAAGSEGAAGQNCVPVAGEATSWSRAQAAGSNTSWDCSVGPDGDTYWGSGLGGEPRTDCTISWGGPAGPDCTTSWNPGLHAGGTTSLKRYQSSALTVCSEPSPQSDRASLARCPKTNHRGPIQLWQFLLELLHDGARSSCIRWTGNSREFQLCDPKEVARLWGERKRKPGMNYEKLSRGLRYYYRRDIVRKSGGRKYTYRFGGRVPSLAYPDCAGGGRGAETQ
Method in brief: as §1

ELF3 = molecular target: T5, ELF3 (Homo sapiens, UniProt P78545 1-371); conditions: protein: recombinant; tags: N-terminal GST; dsDNA, one strand shown
T5 sequence: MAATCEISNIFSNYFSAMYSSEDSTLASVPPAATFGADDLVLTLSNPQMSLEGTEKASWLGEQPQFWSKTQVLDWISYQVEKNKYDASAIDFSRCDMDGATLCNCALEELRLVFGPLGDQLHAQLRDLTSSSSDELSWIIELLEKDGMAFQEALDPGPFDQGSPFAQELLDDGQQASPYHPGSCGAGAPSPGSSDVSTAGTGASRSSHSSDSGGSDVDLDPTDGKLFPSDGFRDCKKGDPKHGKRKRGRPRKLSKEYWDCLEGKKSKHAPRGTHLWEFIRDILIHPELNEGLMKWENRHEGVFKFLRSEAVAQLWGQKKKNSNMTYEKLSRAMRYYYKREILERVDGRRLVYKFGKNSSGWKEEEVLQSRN
Method in brief: as §1

CRX = CRX (Homo sapiens, UniProt O43186 1-299); conditions: protein: recombinant; tags: N-terminal GST; dsDNA, one strand shown
Method in brief: as §1

ETV1 = ETV1 (Homo sapiens, UniProt P50549 1-477); conditions: protein: recombinant; tags: N-terminal GST; dsDNA, one strand shown
Method in brief: as §1

ERF = molecular target: T6, ERF (Homo sapiens, UniProt P50548 1-548); conditions: protein: recombinant; tags: N-terminal GST; dsDNA, one strand shown
T6 sequence: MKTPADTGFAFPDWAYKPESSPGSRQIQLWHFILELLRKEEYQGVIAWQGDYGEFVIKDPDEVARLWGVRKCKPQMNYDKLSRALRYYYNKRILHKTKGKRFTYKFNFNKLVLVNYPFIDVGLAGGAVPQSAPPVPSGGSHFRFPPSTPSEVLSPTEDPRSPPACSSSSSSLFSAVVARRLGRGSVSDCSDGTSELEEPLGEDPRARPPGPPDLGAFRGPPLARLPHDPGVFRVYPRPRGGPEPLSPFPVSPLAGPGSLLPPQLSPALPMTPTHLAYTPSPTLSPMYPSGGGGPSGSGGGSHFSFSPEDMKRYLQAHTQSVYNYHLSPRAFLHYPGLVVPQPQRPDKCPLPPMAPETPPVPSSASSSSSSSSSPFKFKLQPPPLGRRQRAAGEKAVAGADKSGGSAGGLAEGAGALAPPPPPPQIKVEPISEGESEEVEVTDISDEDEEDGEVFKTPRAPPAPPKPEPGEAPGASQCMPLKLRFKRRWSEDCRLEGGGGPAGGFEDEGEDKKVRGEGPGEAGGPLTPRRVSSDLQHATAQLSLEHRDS
Method in brief: as §1

ETV3L = molecular target: T7, ETV3L (Homo sapiens, UniProt Q6ZN32 1-361); conditions: protein: recombinant; tags: N-terminal GST; dsDNA, one strand shown
T7 sequence: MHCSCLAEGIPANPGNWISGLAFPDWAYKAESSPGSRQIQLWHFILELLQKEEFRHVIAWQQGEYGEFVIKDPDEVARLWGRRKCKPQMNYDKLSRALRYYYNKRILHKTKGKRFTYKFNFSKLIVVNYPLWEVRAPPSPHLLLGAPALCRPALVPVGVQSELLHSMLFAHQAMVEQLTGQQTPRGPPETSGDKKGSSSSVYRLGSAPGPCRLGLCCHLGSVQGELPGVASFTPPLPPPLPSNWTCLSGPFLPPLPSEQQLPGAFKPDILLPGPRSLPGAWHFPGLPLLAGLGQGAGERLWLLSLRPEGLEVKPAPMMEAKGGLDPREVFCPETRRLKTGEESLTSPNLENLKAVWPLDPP
Method in brief: as §1

ETS2 = molecular target: T8, ETS2 (Homo sapiens, UniProt P15036 1-469); conditions: protein: recombinant; tags: N-terminal GST; dsDNA, one strand shown
T8 sequence: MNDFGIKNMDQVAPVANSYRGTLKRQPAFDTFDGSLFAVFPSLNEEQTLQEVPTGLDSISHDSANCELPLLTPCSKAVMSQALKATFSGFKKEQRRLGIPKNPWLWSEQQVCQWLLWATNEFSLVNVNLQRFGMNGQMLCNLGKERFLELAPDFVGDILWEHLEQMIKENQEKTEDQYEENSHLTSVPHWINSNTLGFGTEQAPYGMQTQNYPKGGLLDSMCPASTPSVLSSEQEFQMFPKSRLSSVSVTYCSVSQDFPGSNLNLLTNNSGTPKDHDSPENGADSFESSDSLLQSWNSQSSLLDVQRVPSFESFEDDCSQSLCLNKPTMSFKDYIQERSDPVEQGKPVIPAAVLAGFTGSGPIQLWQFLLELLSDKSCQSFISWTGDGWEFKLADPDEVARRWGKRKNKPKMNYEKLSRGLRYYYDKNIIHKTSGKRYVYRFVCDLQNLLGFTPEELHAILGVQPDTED
Method in brief: as §1

SPDEF = molecular target: T9, SPDEF (Homo sapiens, UniProt O95238 1-335); conditions: protein: recombinant; tags: N-terminal GST; dsDNA, one strand shown
T9 sequence: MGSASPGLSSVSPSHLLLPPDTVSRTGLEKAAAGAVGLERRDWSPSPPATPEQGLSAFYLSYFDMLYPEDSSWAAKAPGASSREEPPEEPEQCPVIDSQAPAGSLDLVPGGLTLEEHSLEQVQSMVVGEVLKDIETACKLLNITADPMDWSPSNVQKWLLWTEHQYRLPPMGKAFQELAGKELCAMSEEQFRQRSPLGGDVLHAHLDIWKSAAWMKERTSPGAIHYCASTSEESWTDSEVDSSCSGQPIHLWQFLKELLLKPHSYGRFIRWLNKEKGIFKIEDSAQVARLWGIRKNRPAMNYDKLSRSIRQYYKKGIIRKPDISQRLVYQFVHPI
Method in brief: as §1

ETV7 = molecular target: T10, ETV7 (Homo sapiens, UniProt Q9Y603 1-341); conditions: protein: recombinant; tags: N-terminal GST; dsDNA, one strand shown
T10 sequence: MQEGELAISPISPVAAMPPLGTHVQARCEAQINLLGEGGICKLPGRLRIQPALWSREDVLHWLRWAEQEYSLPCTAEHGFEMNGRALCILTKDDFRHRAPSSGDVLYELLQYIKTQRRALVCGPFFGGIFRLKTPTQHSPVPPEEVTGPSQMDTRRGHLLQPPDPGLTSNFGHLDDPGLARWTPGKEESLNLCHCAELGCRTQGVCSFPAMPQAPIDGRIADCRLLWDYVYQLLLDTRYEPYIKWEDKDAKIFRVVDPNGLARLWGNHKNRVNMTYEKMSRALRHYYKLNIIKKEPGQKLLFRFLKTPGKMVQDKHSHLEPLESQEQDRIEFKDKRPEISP
Method in brief: as §1

ELF5 = molecular target: T11, ELF5 (Homo sapiens, UniProt Q9UKW6-2 1-255); conditions: protein: recombinant; tags: N-terminal GST; dsDNA, one strand shown
T11 sequence: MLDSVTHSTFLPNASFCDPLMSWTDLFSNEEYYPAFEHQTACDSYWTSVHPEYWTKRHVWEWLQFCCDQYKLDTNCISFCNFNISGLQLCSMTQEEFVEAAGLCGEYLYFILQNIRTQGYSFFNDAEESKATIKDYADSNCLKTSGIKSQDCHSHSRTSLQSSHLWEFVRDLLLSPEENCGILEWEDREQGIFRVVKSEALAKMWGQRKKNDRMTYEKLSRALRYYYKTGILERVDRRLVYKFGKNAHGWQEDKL
Method in brief: as §1

ETV3 = molecular target: T12, ETV3 (Homo sapiens, UniProt P41162-2 1-143); conditions: protein: recombinant; tags: N-terminal GST; dsDNA, one strand shown
T12 sequence: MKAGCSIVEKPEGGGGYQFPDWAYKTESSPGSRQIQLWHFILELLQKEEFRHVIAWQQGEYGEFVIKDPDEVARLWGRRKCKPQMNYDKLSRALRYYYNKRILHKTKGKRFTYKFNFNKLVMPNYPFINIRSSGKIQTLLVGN
Method in brief: as §1

ETV6 = ETV6 (Homo sapiens, UniProt P41212 1-452); conditions: protein: recombinant; tags: N-terminal GST; dsDNA, one strand shown
Method in brief: as §1

Chain of HSF1 (Q00613 whole entry): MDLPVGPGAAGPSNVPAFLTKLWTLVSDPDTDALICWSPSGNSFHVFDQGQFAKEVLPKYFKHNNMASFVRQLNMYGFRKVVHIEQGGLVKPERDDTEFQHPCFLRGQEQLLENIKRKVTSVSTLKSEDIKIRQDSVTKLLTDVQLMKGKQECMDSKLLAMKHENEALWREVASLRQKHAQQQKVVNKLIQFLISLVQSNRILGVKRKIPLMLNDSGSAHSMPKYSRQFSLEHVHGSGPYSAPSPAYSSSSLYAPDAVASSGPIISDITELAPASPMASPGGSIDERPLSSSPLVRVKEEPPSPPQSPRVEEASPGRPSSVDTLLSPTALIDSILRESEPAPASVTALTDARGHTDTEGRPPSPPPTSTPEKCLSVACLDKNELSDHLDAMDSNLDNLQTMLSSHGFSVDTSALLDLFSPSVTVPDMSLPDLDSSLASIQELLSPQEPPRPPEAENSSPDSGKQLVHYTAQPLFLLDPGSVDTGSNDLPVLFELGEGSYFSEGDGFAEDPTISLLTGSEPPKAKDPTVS
Chain of ELF4 (Q99607 whole entry): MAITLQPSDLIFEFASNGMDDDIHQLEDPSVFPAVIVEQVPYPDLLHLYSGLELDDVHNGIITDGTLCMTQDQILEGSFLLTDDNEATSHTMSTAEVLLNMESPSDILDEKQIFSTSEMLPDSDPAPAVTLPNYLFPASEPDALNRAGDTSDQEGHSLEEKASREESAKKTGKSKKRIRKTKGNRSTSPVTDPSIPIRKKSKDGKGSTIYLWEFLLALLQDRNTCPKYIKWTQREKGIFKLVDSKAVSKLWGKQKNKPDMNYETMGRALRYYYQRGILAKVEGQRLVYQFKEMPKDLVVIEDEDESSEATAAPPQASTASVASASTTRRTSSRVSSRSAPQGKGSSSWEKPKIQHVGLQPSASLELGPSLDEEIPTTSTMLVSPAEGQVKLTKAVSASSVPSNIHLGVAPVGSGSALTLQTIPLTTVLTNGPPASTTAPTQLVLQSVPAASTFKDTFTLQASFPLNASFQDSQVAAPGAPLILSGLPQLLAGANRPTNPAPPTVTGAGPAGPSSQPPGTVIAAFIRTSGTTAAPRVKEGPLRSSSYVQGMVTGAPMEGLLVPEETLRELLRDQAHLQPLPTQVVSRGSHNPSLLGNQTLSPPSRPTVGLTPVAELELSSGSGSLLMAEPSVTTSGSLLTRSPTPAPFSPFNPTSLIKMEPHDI
Chain of ETV6 (P41212 whole entry): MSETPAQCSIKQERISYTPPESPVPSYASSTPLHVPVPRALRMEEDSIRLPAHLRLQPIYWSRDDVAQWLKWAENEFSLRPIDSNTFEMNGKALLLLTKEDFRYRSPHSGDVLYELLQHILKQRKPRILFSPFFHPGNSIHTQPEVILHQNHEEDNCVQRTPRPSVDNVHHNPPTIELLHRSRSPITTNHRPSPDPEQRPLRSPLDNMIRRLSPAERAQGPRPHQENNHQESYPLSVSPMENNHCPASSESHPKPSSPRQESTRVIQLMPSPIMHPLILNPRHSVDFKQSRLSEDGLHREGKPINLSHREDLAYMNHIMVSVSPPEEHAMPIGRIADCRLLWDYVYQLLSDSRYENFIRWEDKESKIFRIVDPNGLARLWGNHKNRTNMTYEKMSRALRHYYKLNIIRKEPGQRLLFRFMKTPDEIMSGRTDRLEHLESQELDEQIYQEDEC
Chain of ETV5 (P41161 whole entry): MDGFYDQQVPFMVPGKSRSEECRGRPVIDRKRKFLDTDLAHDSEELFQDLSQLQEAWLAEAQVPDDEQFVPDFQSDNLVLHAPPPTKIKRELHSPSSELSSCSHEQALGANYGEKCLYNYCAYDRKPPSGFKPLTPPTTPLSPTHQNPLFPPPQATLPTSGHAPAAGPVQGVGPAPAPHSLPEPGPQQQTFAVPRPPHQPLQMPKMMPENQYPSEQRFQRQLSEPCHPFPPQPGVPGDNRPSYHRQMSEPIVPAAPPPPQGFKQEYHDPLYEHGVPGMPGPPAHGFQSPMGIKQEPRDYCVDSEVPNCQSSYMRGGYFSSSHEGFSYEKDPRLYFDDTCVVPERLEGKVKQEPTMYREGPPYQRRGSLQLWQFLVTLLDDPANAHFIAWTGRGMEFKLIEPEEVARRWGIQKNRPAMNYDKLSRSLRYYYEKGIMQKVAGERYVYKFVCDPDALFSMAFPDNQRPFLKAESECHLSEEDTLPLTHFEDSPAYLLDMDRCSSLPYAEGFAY
Chain of CRX (O43186 whole entry): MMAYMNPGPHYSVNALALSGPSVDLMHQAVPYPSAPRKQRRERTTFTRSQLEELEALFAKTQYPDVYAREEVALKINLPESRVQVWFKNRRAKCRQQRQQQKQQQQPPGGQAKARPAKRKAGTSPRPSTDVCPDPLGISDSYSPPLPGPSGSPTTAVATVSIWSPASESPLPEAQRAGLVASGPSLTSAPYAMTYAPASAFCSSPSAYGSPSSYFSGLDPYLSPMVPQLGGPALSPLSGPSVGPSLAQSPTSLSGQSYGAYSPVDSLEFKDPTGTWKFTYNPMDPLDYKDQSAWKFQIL
Chain of ETV1 (P50549 whole entry): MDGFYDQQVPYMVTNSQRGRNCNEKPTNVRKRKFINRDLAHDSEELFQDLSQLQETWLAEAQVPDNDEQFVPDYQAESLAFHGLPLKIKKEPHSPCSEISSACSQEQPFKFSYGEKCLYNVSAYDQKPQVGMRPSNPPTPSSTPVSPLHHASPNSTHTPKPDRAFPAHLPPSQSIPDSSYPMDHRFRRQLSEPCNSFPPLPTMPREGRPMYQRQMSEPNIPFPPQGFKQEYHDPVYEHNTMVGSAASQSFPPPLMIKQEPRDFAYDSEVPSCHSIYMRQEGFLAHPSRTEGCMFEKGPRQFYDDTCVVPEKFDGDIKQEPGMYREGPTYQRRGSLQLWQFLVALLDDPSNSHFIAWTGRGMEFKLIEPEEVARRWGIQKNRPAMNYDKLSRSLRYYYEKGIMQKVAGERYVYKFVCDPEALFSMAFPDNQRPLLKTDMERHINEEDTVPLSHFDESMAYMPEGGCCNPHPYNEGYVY

GTAAAC
binding signal (FEV): 1.17 fold enrichment (6-mer frequency, TF over GST control)
binding signal (ETV5): 1.18 fold enrichment (6-mer frequency, TF over GST control)
binding signal (HSF1): 1.03 fold enrichment (6-mer frequency, TF over GST control)
binding signal (SPIC): 1.23 fold enrichment (6-mer frequency, TF over GST control)
binding signal (ELF4): 1.23 fold enrichment (6-mer frequency, TF over GST control)
binding signal (ELK4): 1.27 fold enrichment (6-mer frequency, TF over GST control)
binding signal (ETV2): 1.15 fold enrichment (6-mer frequency, TF over GST control)
binding signal (ELF3): 1.38 fold enrichment (6-mer frequency, TF over GST control)
binding signal (CRX): 1.07 fold enrichment (6-mer frequency, TF over GST control)
binding signal (ETV1): 1.22 fold enrichment (6-mer frequency, TF over GST control)
binding signal (ERF): 1.27 fold enrichment (6-mer frequency, TF over GST control)
binding signal (ETV3L): 1.18 fold enrichment (6-mer frequency, TF over GST control)
binding signal (ETS2): 1.28 fold enrichment (6-mer frequency, TF over GST control)
binding signal (SPDEF): 1.17 fold enrichment (6-mer frequency, TF over GST control)
binding signal (ETV7): 1.18 fold enrichment (6-mer frequency, TF over GST control)
binding signal (ELF5): 1.22 fold enrichment (6-mer frequency, TF over GST control)
binding signal (ETV3): 1.3 fold enrichment (6-mer frequency, TF over GST control)
binding signal (ETV6): 1.21 fold enrichment (6-mer frequency, TF over GST control)
